Experimental data taken from PubChem BioAssay (NCI).
This is part of a sample that, as a whole, favours compounds with a hit. Of some 79,000 tested, about 15% had one in any assay. A number with no mark means an inactive call. The source made the active and inactive calls. Rule as the data show it: active = growth inhibition above about 70%; inactive = the rest.

Assay: NCI Yeast Anticancer Drug Screen. Data for the rad52 strain (AID 147);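 also: 0% = growth of vehicle-treated control cultures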
Conditions: S. cerevisiae rad52 mutant growth inhibition, active compounds read high
Description: Growth inhibition of yeast strains with defined genetic alterations is measured as a screen for potential anti-cancer activity. Selected strains with alterations in DNA damage repair or cell cycle control were exposed to compounds and growth inhibition was measured relative to vehicle treated controls. The strain used in this assay is rad52

Compound | growth inhibition (at 1.2 µM) | growth inhibition (at 3.7 µM) | growth inhibition (at 11.0 µM) | growth inhibition (at 33.0 µM) | growth inhibition (at 100.0 µM)
CCC(=O)C1=C(O)c2cc(OC)ccc2CC1C(=O)OC (stereo not given) | -1% | 2% | 7% | 16% | 43%
NC(N)=NS(=O)(=O)c1ccc(Nc2c3ccccc3nc3c(C(=O)NC(CO)(CO)CO)cccc23)cc1 | 1% | 9% | 25% | 66% | 91% (active)
CC1(C)OC(=O)C(=Cc2ccc([N+](=O)[O-])s2)C(=O)O1 | -17% | -35% | -31% | -14% | 98% (active)
O=C1NC(c2cccc(OCc3ccccc3)c2)Nc2ccccc21 (stereo not given) | 16% | 20% | 19% | 14% | 6%
CC1CCN(CCC(=O)c2ccc([N+](=O)[O-])cc2)CC1 | 9% | 1% | 8% | 34% | 40%
OC(CC(O)(C(F)(F)F)C(F)(F)F)c1ccc(C(O)CC(O)(C(F)(F)F)C(F)(F)F)cc1 (stereo not given) | 47% | 64% | 95% (active) | 99% (active) | 99% (active)
O=[N+]([O-])c1ccc(S(=O)(=O)Cc2ccccc2)c([N+](=O)[O-])c1 | 6% | 17% | 47% | 89% (active) | 99% (active)
CCOC(=O)C(Cc1c2ccccc2cc2ccccc12)(NC(C)=O)C(=O)OCC | -2% | -2% | -4% | -6% | 0%
